NS1 inh: qHTS Assay for Inhibitors of Influenza NS1 Protein Function; Potency, µM (series often up to 46.1 µM), without a hit: at the top dose activity, positive = more growth; actives 0.4% (n = 270,000); AID 2326, 2010; further: actives are rising curves; nearly all actives have a fitted effect of over 50% in size
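Growth recovery, yeast-based: influenza A NS1 expressed in S. cerevisiae causes slow growth, and suppressors are detected by OD600. The parent strain without NS1 is used as positive control.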
SARS PLP yeast: qHTS of Yeast-based Assay for SARS-CoV PLP. S. cerevisiae expressing SARS-CoV PLpro, growth rescue. Potency, µM (series often up to 32.9 µM), inactives show at the highest dose activity, positive = growth rescue, usual class: activators. actives 0.19% (n = 330,000). AID 485353, 2010; further: 0% is about no effect; nearly all actives have a fitted effect of over 55% in size
Pf growth 48h: Primary qHTS for delayed death inhibitors of the malarial parasite plastid, 48 hour incubation | P. falciparum luciferase growth in erythrocytes, 48 h | Potency, µM (doses to about 28.7 µM), without a hit: top-dose activity change, negative = inhibition, most hits filed as inhibitors | actives 5.9% (n = 310,000); active means well fitted inhibition curve with a large enough effect; inconclusive means small, poorly fitted or top-dose-only effect, or another doubt; inactive means no such curve, though single readings can be large or run the other way; further: on the % scale 0 is the no-effect control and ±100 the full control effect
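A one-generation exposure of luciferase-tagged malaria parasites in RPMI 1640/Albumax erythrocyte culture, 37 C and 5% CO2. Inhibition is inferred from decreased luminescence after adding detection reagent.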
Pf growth 96h: Primary qHTS for delayed death inhibitors of the malarial parasite plastid, 96 hour incubation; AID 504834, 2011; Potency, µM (doses to about 28.7 µM), for inactives: at the top dose activity change, negative = inhibition, actives largely listed as inhibitors; actives 6.9% (n = 320,000); P. falciparum luciferase reporter growth, 96 h; active means well fitted inhibition curve with a large enough effect; inconclusive means small, poorly fitted or top-dose-only effect, or another doubt; inactive means no such curve, though single readings can be large or run the other way; further: on the % scale 0 is the no-effect control and ±100 the full control effect
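Cell-based qHTS: luciferase-tagged P. falciparum in erythrocytes (2% hematocrit, 0.05% parasitemia final) incubated with compounds for 96 hours, 37 C, 5% CO2; luciferase detection reagent then added and luminescence measured.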
* hit, by the source's call; ? = inconclusive; . = no result shown; [ ] = remark or other dose. Sampled rows, rich in hits. Any-hit rate of the full collection: about 10%. Unless noted, the call rests on the fitted dose curve. Potency means the concentration at half of the fitted maximal effect.

SMILES | NS1 inh | SARS PLP yeast | Pf growth 48h | Pf growth 96h
OCCn1c(CSc2nnc(-c3ccco3)n2-c2ccccc2)nc2ccc(Cl)cc21 | -1% | -1% | 12µM* | .
Cc1onc(-c2c(Cl)cccc2Cl)c1C(=O)c1c[nH]c(C(=O)NCC2CCCO2)c1 (configuration not stated) | . | -3% | 10µM* | ?
COc1ccc([C@]23Cc4cc(OC)c(OC)cc4C(O2)c2c(cc(C)oc2=O)O3)cc1 | 14% | 1%[6.58 µM] | ? | 0.34µM*
CCOC(=O)N1CCN(c2c(NCC3CCN(Cc4cccc(C)c4)CC3)c(=O)c2=O)CC1 | 7% | 1% | 8% | 6.6µM*
Cc1occc1C(=O)N/N=C/c1cccc2ccccc12 | -31% | -7% | 37% | ?
CCN1CCN(C(=O)c2ccccc2N(Cc2ccccc2)S(C)(=O)=O)CC1 | -15% | -2% | . | 2%
COc1ccc(CNC(=O)c2ccc(S(=O)(=O)NCc3ccco3)cc2)cc1 | . | 0% | -4% | -6%
CCOc1cccc(CN2CCC(n3nccc3NC(=O)CCCc3ccccc3)CC2)c1 | 2% | 6% | 10µM* | ?
C[C@@]12CCC(=O)C=C1C=C[C@H]1[C@H]3CC[C@](O)(CCC(=O)O)[C@]3(C)CC[C@@H]12 | . | . | ? | 6.4µM*
CCOc1ccc(Cn2nnc(C(=O)NCc3ccc(OC)cc3)c2N)cc1 | 11% | ? | 10% | 0.93µM*
Cc1cccc(NCc2cc(Cl)ccc2O)n1 | 0% | -6% | 6.6µM* | -14%
CN(C)CCOc1ncnc2c1oc1ccccc12 | -5% | 5% | 11% | .
COC(=O)CCC(=O)OC1(C)C(=O)C2=CN(CC(C)C)C(c3ccc(OC)cc3)=CC2=C(Br)C1=O (configuration not stated) | 30% | -2% | ? | 13µM*
CC(C)CC1NC(=O)N(CC(=O)Nc2ccc3c(c2)OCCO3)C1=O (configuration not stated) | . | 1% | 15% | 11%
Cc1cc(O)c(CN2CCN(c3ccccc3)CC2)cc1C | 1% | 1% | 1.5µM* | .
CCN(CC)C(=O)c1sc(NC(=O)c2cccnc2)c(C(=O)OC)c1C | 8% | -14% | 1% | 2.9µM*
O=C(CNC(=O)c1ccc(Br)o1)NNC(=O)c1ccccc1F | 0% | -4% | 7% | 1%
COc1ccc(C(=O)c2c3ccc([N+](=O)[O-])cc3[n+]([O-])n2CCCC(N)=O)cc1 | . | 4% | ? | ?
COc1ccc(OC)c(NC(=O)C(=O)c2cn(CC(=O)N3CCCC3)c3ccccc23)c1 | -10% | -1% | 9.3µM* | 4.7µM*
CC(=O)NC(Cc1ccccc1F)C(=O)NC1CCN(C(=O)NCc2ccccc2)CC1 (configuration not stated) | 0% | -1% | 5% | 32%
COC(=O)CCC(=O)OC1(C)C(=O)C2=CN(CCCOC(C)C)C(c3ccc(OC)cc3)=CC2=C(Br)C1=O (configuration not stated) | 3% | 2% | ? | 12µM*
COc1ccc(C(CNC(=O)c2ccc(Cl)c(NC(=O)c3cccs3)c2)N2CCCC2)cc1 (configuration not stated) | . | 1% | 10µM* | 8.3µM*
O=C(NC[C@@H](O)CO)c1c(I)c(C(=O)NC[C@@H](O)CO)c(I)c(N(CCO)C(=O)CO)c1I | . | . | 4%[12.8 µM] | 16%[12.8 µM]
CCCCC(=O)Nc1ccc(C)c(S(=O)(=O)N2CCCCCC2)c1 | . | 0% | ? | ?
CCCCCCCCCC[N+](C)(C)CCCCCCCCCC | . | . | 1.7µM* | 1.7µM*
SMILES | NS1 inh | SARS PLP yeast | Pf growth 48h | Pf growth 96h
COc1ccc2cc(C(=O)NCc3ccco3)c(=O)oc2c1 | -10%[9.22 µM] | 2% | 73% | 13µM*
Cc1nn(-c2ccccc2)c2nc(N)c(C#N)c(-c3ccc(C(C)(C)C)cc3)c12 | 1% | 0% | ? | 4.7µM*
Cc1ccc(OCCC(=O)OCC(=O)N2CCN(S(=O)(=O)c3ccc(C)cc3)CC2)cc1 | . | 3% | 0% | 89%
O=C1c2ccccc2C(Nc2ccc3c(c2)OCCO3)N1c1ccccn1 (configuration not stated) | -14% | 14% | 9.3µM* | 32%
COc1ccc(CCNCC(O)c2ccccc2)cc1 (configuration not stated) | . | -1% | 9.3µM* | ?
CCC(C)NC(=O)CC(c1ccccc1)c1cc(C)ccc1O (configuration not stated) | 7% | 0% | ? | 24%
CCN(CC)c1nc(Nc2ccccc2)nc(Oc2ccc(C(=O)OC)cc2)n1 | -13% | -3% | 15% | -33%
Cc1ccccc1-n1cc(CNCc2c(C(=O)N(C)C)nc3ccc(Cl)cn23)cn1 | 2% | 1% | 16% | -7%
C=C(C)CNC(=S)N/N=C(\C)c1ccc(OC)cc1 | -17% | -29% | 13µM* | -32%
CCOc1ccc(OCC(=O)Nc2ccccc2N2CCCC2)cc1 | . | -7% | ? | 12µM*
C=C1N[C@]2(C(=O)COC(C)=O)[C@@H](C[C@H]3[C@@H]4CCC5=CC(=O)C=C[C@]5(C)[C@H]4[C@@H](O)C[C@@]32C)O1 | . | . | ? | 9.5µM*
O=C(CCCn1c(=S)[nH]c2cc3c(cc2c1=O)OCO3)N1CCN(c2ccccc2)CC1 | 2% | 8% | -16% | 13µM*
Cc1cccc(N2CCN(C(=O)C3CCN(S(=O)(=O)c4c(C)noc4C)CC3)CC2)c1C | 13% | -5% | ? | ?
COC(=O)CC1C(=O)NCCN1C(=O)c1ccc(Cl)cc1 (configuration not stated) | -5% | 6% | 7% | 10%
O=C(CSc1nnc2ccc(-c3ccncc3)nn12)Nc1ccc(F)cc1 | . | 1% | 12µM* | ?
O=C(Nc1ccc2ccccc2c1)C(c1ccccc1)C1CCCC1 (configuration not stated) | -45% | -59% | 8.3µM* | 2.1µM*
COC(=O)C1=C(c2ccc(OC(F)(F)F)cc2)C[C@@H]2CC[C@H]1N2C(=O)NCC1CC1 | . | 1% | ? | ?
O=C(CN1C(=O)NC2(CCCC2)C1=O)NNC(=O)c1ccc(Br)cc1 | . | 3% | 9% | 7%

Bioassay records as filed in PubChem BioAssay.
